Results reported in PubChem BioAssay (NCATS).
Inconclusive results are not listed. Activity calls are given as the source filed them. The call rests on the fitted dose curve; in most records, active means well fitted cell-killing curve with a large enough effect; inconclusive means small, poorly fitted or top-dose-only effect, or effect the other way; inactive means flat fitted curve, though single readings scatter.

Tests used:
Assay in all cases: Primary qHTS to identify gynecologic anti-cancer compounds using libraries of approved drugs and bioactive compounds (AID 1345084); further: nearly all actives have a fitted effect of over 55% in size
C33A = conditions: Gynecologic cancer cell panel viability, ATPlite luminescence, 48 h; series mostly up to 57.5 µM
Outline: (§1)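 Cytotoxicity screen measuring ATP content by luciferase luminescence. Each compound is applied at five concentrations for 48 h at 37 C with 5% CO2.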

CAOV3 = conditions: Gynecologic cancer cell panel viability, ATPlite luminescence, 48 h; series mostly up to 57.5 µM
Outline: as §1

CASKI = conditions: Gynecologic cancer cell panel viability, ATPlite luminescence, 48 h; series mostly up to 57.5 µM
Outline: as §1

Es-2 = conditions: Gynecologic cancer cell panel viability, ATPlite luminescence, 48 h; series mostly up to 57.5 µM
Outline: as §1

HeLa = conditions: Gynecologic cancer cell panel viability, ATPlite luminescence, 48 h; series mostly up to 57.5 µM
Outline: as §1

Hek293T = conditions: Gynecologic cancer cell panel viability, ATPlite luminescence, 48 h, control line for the selectivity index; series mostly up to 57.5 µM
Outline: as §1

JEG-3 = conditions: Gynecologic cancer cell panel viability, ATPlite luminescence, 48 h; series mostly up to 57.5 µM
Outline: as §1

OV90 = conditions: Gynecologic cancer cell panel viability, ATPlite luminescence, 48 h; series mostly up to 57.5 µM
Outline: as §1

PA-1 = conditions: Gynecologic cancer cell panel viability, ATPlite luminescence, 48 h; series mostly up to 57.5 µM
Outline: as §1

SKOV3 = conditions: Gynecologic cancer cell panel viability, ATPlite luminescence, 48 h; series mostly up to 57.5 µM
Outline: as §1

Tov-21-G = conditions: Gynecologic cancer cell panel viability, ATPlite luminescence, 48 h; series mostly up to 57.5 µM
Outline: as §1

Tov112D = conditions: Gynecologic cancer cell panel viability, ATPlite luminescence, 48 h; series mostly up to 57.5 µM
Outline: as §1
On the % scale 0 is the no-effect control and ±100 the full control effect.

COC1CC(OC2CCC3(C)C(=CCC4C3C(OC(C)=O)C(OC(=O)/C=C/c3ccccc3)C3(C)C(C(C)O)CCC43O)C2)OC(C)C1OC1CC(OC)C(OC2OC(C)C(OC3OC(CO)C(O)C(O)C3O)C(OC)C2O)C(C)O1 (stereo unspecified)
inactive: activity change, negative = cytotoxicity (C33A) -4.62% [at 6.55 µM] | activity change, negative = cytotoxicity (CAOV3) 1.34% [at 6.55 µM] | activity change, negative = cytotoxicity (CASKI) -3.47% [at 6.55 µM] | activity change, negative = cytotoxicity (Es-2) 4.75% [at 6.55 µM] | activity change, negative = cytotoxicity (HeLa) -0.474% [at 6.55 µM] | activity change, negative = cytotoxicity (Hek293T) -0.285% [at 6.55 µM] | activity change, negative = cytotoxicity (JEG-3) -8.61% [at 6.55 µM] | activity change, negative = cytotoxicity (OV90) -2.22% [at 6.55 µM] | activity change, negative = cytotoxicity (PA-1) -0.704% [at 6.55 µM] | activity change, negative = cytotoxicity (SKOV3) -8.31% [at 6.55 µM] | activity change, negative = cytotoxicity (Tov-21-G) 9.97% [at 6.55 µM] | activity change, negative = cytotoxicity (Tov112D) 2.28% [at 6.55 µM]

COc1ccc(/C=C/C(=O)O[C@H]2[C@H](O[C@H]3[C@@H]4C=CO[C@@H](O[C@@H]5O[C@H](CO)[C@@H](O)[C@H](O)[C@H]5O)[C@@H]4[C@@]4(CO)O[C@@H]34)O[C@@H](C)[C@H](O)[C@H]2OC(C)=O)cc1
inactive: Potency (C33A) | Potency (CAOV3) | Potency (CASKI) | Potency (Es-2) | Potency (HeLa) | Potency (Hek293T) | Potency (JEG-3) | Potency (OV90) | Potency (PA-1) | Potency (SKOV3) | Potency (Tov-21-G) | Potency (Tov112D)

C[C@@H]([C@@H](O)c1ccc(O)cc1)N1CCC(O)(c2ccccc2)CC1
inactive: Potency (C33A) | Potency (CAOV3) | Potency (CASKI) | Potency (Es-2) | Potency (HeLa) | Potency (Hek293T) | Potency (JEG-3) | Potency (OV90) | Potency (PA-1) | Potency (SKOV3) | Potency (Tov-21-G) | Potency (Tov112D)

CCCCCCOc1cc2c(cc1N(C)c1ncc(C(=O)O)cn1)C(C)(C)CCC2(C)C
inactive: Potency (C33A) | Potency (CAOV3) | Potency (CASKI) | Potency (Es-2) | Potency (HeLa) | Potency (Hek293T) | Potency (JEG-3) | Potency (OV90) | Potency (PA-1) | Potency (SKOV3) | Potency (Tov-21-G) | Potency (Tov112D)

CN(C)CCn1cc(S(=O)(=O)c2cccc(F)c2)c2cccnc21
inactive: Potency (C33A) | Potency (CAOV3) | Potency (CASKI) | Potency (Es-2) | Potency (HeLa) | Potency (Hek293T) | Potency (JEG-3) | Potency (OV90) | Potency (PA-1) | Potency (SKOV3) | Potency (Tov-21-G) | Potency (Tov112D)

O=C(/C=C/c1ccc(O)cc1)OC1[C@H](O)CC(O)(C(=O)O)C[C@H]1O (stereo partly specified)
inactive: Potency (C33A) | Potency (CAOV3) | Potency (CASKI) | Potency (Es-2) | Potency (HeLa) | Potency (Hek293T) | Potency (JEG-3) | Potency (OV90) | Potency (PA-1) | Potency (SKOV3) | Potency (Tov-21-G) | Potency (Tov112D)

CCc1ccc(Cc2ccc3c(c2)[C@]2(OC3)O[C@H](CO)[C@@H](O)[C@H](O)[C@H]2O)cc1
inactive: Potency (C33A) | Potency (CAOV3) | Potency (CASKI) | Potency (Es-2) | Potency (HeLa) | Potency (Hek293T) | Potency (JEG-3) | Potency (OV90) | Potency (PA-1) | Potency (SKOV3) | Potency (Tov-21-G) | Potency (Tov112D)

[N-]=[N+]=N[C@]1(CO)O[C@@H](n2ccc(=O)[nH]c2=O)[C@@H](O)[C@@H]1O
inactive: Potency (C33A) | Potency (CAOV3) | Potency (CASKI) | Potency (Es-2) | Potency (HeLa) | Potency (Hek293T) | Potency (JEG-3) | Potency (OV90) | Potency (PA-1) | Potency (SKOV3) | Potency (Tov-21-G) | Potency (Tov112D)

CCOC(=O)c1sc(NC(=O)[C@H](C(C)C)n2c(=O)[nH]c3ccccc3c2=O)nc1C
inactive: Potency (C33A) | Potency (CAOV3) | Potency (CASKI) | Potency (Es-2) | Potency (HeLa) | Potency (Hek293T) | Potency (JEG-3) | Potency (OV90) | Potency (PA-1) | Potency (SKOV3) | Potency (Tov-21-G) | Potency (Tov112D)

CC[C@H](NC(=O)[C@H](CS(=O)(=O)CC1CC1)N[C@@H](c1ccc(F)cc1)C(F)(F)F)C(=O)C(=O)NC1CC1
inactive: Potency (C33A) | Potency (CAOV3) | Potency (CASKI) | Potency (Es-2) | Potency (HeLa) | Potency (Hek293T) | Potency (JEG-3) | Potency (OV90) | Potency (PA-1) | Potency (SKOV3) | Potency (Tov-21-G) | Potency (Tov112D)

C=C[C@]1(C)C=C2CCC3C(C)(CCC[C@@]3(C)C(=O)O)C2CC1 (stereo partly specified)
inactive: Potency (C33A) | Potency (CAOV3) | Potency (CASKI) | Potency (Es-2) | Potency (HeLa) | Potency (Hek293T) | Potency (JEG-3) | Potency (OV90) | Potency (PA-1) | Potency (SKOV3) | Potency (Tov-21-G) | Potency (Tov112D)

C/C=C/c1cc(OC)c2c(c1)[C@@H](C)[C@@H](c1ccc(O)c(OC)c1)O2
inactive: Potency (C33A) | Potency (CAOV3) | Potency (CASKI) | Potency (Es-2) | Potency (HeLa) | Potency (Hek293T) | Potency (JEG-3) | Potency (OV90) | Potency (PA-1) | Potency (SKOV3) | Potency (Tov-21-G) | Potency (Tov112D)

C=CC(C)(O)CC[C@H]1C(=C)CCC2[C@](C)(C(=O)O)CCC[C@@]21C (stereo partly specified)
inactive: Potency (C33A) | Potency (CAOV3) | Potency (CASKI) | Potency (Es-2) | Potency (HeLa) | Potency (Hek293T) | Potency (JEG-3) | Potency (OV90) | Potency (PA-1) | Potency (SKOV3) | Potency (Tov-21-G) | Potency (Tov112D)
